Measurements from PubChem BioAssay (NCI).
Values joined by “and” are separate entries in the source; they are usually repeats but may differ in a detail not shown here. Equal values may be shown once. This is part of a sample that, as a whole, favours compounds with a hit. Of some 83,000 tested, about 20% had one in any assay.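 In brief: 96-well plates, 48 h treatment, single concentration, percent growth endpoint.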 Active and inactive are the calls of the source. Rule for the calls: active = growth percent below 10; inactive = the rest.

What was measured:
Test in all cases: NCI-60 one-dose screen, 48 h (100 = growth as untreated, 0 = no growth, -100 = all killed)
Conditions in all cases: 10 µM unless noted
NCI-H23 lung = test system: NCI-H23 lung
NCI-H226 lung = test system: NCI-H226 lung
NCI-H322M lung = test system: NCI-H322M lung
HOP-62 NSCLC = test system: HOP-62 NSCLC
NCI-H460 lung = test system: NCI-H460 lung
HOP-92 NSCLC = test system: HOP-92 NSCLC
NCI-H522 lung = test system: NCI-H522 lung
A549/ATCC NSCLC = test system: A549/ATCC NSCLC
786-0 renal = test system: 786-0 renal
COLO 205 colon = test system: COLO 205 colon
DU-145 prostate = test system: DU-145 prostate
K-562 leukemia = test system: K-562 leukemia
MALME-3M melanoma = test system: MALME-3M melanoma
MDA-MB-231 breast = test system: MDA-MB-231 breast
RXF 393 renal = test system: RXF 393 renal
SF-268 CNS = test system: SF-268 CNS
SF-295 CNS = test system: SF-295 CNS
SF-539 CNS = test system: SF-539 CNS
UACC-257 melanoma = test system: UACC-257 melanoma
M14 melanoma = test system: M14 melanoma

Measured: growth

CCOC(=O)c1nnn(Cc2cc(=O)oc3c2ccc2ccccc23)c1C
inactive: NCI-H23 lung 102% | NCI-H226 lung 105% | NCI-H322M lung 98% | HOP-62 NSCLC 106% | NCI-H460 lung 104% | HOP-92 NSCLC 98.8% | NCI-H522 lung 96.3% | A549/ATCC NSCLC 102% | 786-0 renal 102% | COLO 205 colon 107% | DU-145 prostate 103% | K-562 leukemia 104% | MALME-3M melanoma 98.5% | MDA-MB-231 breast 98.7% | RXF 393 renal 112% | SF-268 CNS 105% | SF-295 CNS 98.8% | SF-539 CNS 98.8% | UACC-257 melanoma 94% | M14 melanoma 98.1%

CCCCC1=C(Br)C(=O)c2nc(C)ccc2C1=O
inactive: NCI-H23 lung 92.8% | NCI-H226 lung 91.2% | NCI-H322M lung 88.8% | HOP-62 NSCLC 89.9% | NCI-H460 lung 98.8% | NCI-H522 lung 62.5% | A549/ATCC NSCLC 92% | 786-0 renal 95.2% | COLO 205 colon 37.1% | DU-145 prostate 101% | K-562 leukemia 34% | MALME-3M melanoma 83.6% | MDA-MB-231 breast 80.9% | RXF 393 renal 90.4% | SF-268 CNS 92.8% | SF-295 CNS 103% | SF-539 CNS 92.6% | UACC-257 melanoma 94% | M14 melanoma 96%
active: HOP-92 NSCLC -8.03%

COCCOc1cc2ncnc(N3CCN(S(=O)(=O)c4ccccc4Cl)CC3)c2cc1OCCOC
inactive: NCI-H23 lung 85.8% | NCI-H226 lung 95.5% | NCI-H322M lung 98.3% | HOP-62 NSCLC 90.4% | NCI-H460 lung 103% | HOP-92 NSCLC 75.6% | NCI-H522 lung 65.8% | A549/ATCC NSCLC 86.7% | 786-0 renal 89.2% | COLO 205 colon 96.8% | DU-145 prostate 91.2% | K-562 leukemia 41.3% | MALME-3M melanoma 67.9% | MDA-MB-231 breast 74.8% | RXF 393 renal 83.9% | SF-268 CNS 86.2% | SF-295 CNS 82.7% | SF-539 CNS 88.8% | UACC-257 melanoma 83.5% | M14 melanoma 71.9%

Nc1c(C(=O)Nc2ccncc2)sc2nc3c(cc12)CCCCCCCC3
inactive: NCI-H226 lung 17.6%
active: NCI-H23 lung -63.2% | NCI-H322M lung -54.4% | HOP-62 NSCLC -74.2% | NCI-H460 lung -66.7% | HOP-92 NSCLC -76.2% | NCI-H522 lung -84.9% | A549/ATCC NSCLC -62.7% | 786-0 renal -93.9% | COLO 205 colon -83.2% | DU-145 prostate -75.5% | K-562 leukemia -52% | MALME-3M melanoma -84.6% | MDA-MB-231 breast -72.7% | RXF 393 renal -80.6% | SF-268 CNS -62.4% | SF-295 CNS -77% | SF-539 CNS -91.7% | UACC-257 melanoma -75.7% | M14 melanoma -80.1%

CCOC(=O)c1cnn(CC(O)CC)c1NC(=O)NCc1ccccc1C(F)(F)F (stereo not given)
inactive: NCI-H23 lung 92.7% | NCI-H226 lung 106% | NCI-H322M lung 94.5% | HOP-62 NSCLC 90.8% | NCI-H460 lung 110% | HOP-92 NSCLC 93.9% | NCI-H522 lung 70.3% | A549/ATCC NSCLC 94.9% | 786-0 renal 96% | COLO 205 colon 114% | DU-145 prostate 109% | K-562 leukemia 88.5% | MALME-3M melanoma 103% | MDA-MB-231 breast 105% | RXF 393 renal 119% | SF-268 CNS 100% | SF-295 CNS 90.7% | SF-539 CNS 99.1% | UACC-257 melanoma 103% | M14 melanoma 88.2%

OCCN1CCN(CC/C=C2\c3ccccc3Sc3ccc(Cl)cc32)CC1
10.9% (inactive) and -12.9% (active): HOP-92 NSCLC
inactive: NCI-H23 lung 50.7% and 82.9% | NCI-H226 lung 88.2% and 110% | NCI-H322M lung 83.1% | NCI-H522 lung 37.9% and 13.3% | A549/ATCC NSCLC 60% and 38.2% | 786-0 renal 38.6% | DU-145 prostate 17.1% and 65% | MDA-MB-231 breast 29.3% and 44.8% | RXF 393 renal 23.5% | SF-268 CNS 51.7% and 46.6% | SF-295 CNS 47.6% and 31% | SF-539 CNS 31.8% and 59.7%
active: HOP-62 NSCLC -34.7% and -66.1% | NCI-H460 lung 2.77% and -25% | COLO 205 colon -75.6% and -87.3% | K-562 leukemia -90.8% and -68.9% | MALME-3M melanoma -53.2% | UACC-257 melanoma -83.9% and -94.1% | M14 melanoma -98.7% and -88.3%

COc1nc2ccc(C)cc2cc1/C=[N+](\[O-])c1ccccc1
inactive: NCI-H23 lung 93.8% | NCI-H226 lung 73.6% | NCI-H322M lung 85.1% | HOP-62 NSCLC 81.7% | NCI-H460 lung 98.9% | HOP-92 NSCLC 72.5% | NCI-H522 lung 84.6% | A549/ATCC NSCLC 92.4% | 786-0 renal 103% | COLO 205 colon 96% | DU-145 prostate 95.5% | K-562 leukemia 33.6% | MALME-3M melanoma 94% | MDA-MB-231 breast 78% | RXF 393 renal 101% | SF-268 CNS 86.2% | SF-295 CNS 90.3% | SF-539 CNS 89.8% | UACC-257 melanoma 95.7% | M14 melanoma 86.8%

Nc1ccc(/C=N/Nc2ccnc3c(N)cccc23)c2cccnc12
active: NCI-H23 lung 3.42% | NCI-H322M lung -4.16% | HOP-62 NSCLC -64.3% | NCI-H460 lung -63.8% | HOP-92 NSCLC -17.9% | NCI-H522 lung -52.2% | A549/ATCC NSCLC -43.8% | 786-0 renal -87% | COLO 205 colon -22.8% | DU-145 prostate -49.1% | K-562 leukemia -55.7% | MDA-MB-231 breast -66.6% | RXF 393 renal -72.5% | SF-268 CNS -61.8% | SF-295 CNS -75.6% | SF-539 CNS -94.9% | M14 melanoma -78.6%
inactive: NCI-H226 lung 89.3% | MALME-3M melanoma 104% | UACC-257 melanoma 88.1%

c1ccc(Cc2cccc[n+]2C(c2ccccc2)c2ccccc2)cc1
active: UACC-257 melanoma 7.44%
inactive: NCI-H23 lung 38.2% | NCI-H226 lung 74.7% | NCI-H322M lung 77.9% | HOP-62 NSCLC 72% | NCI-H460 lung 66.3% | HOP-92 NSCLC 32.5% | NCI-H522 lung 10.2% | A549/ATCC NSCLC 58.5% | 786-0 renal 85.6% | COLO 205 colon 24.4% | DU-145 prostate 68.9% | K-562 leukemia 33% | MALME-3M melanoma 23% | MDA-MB-231 breast 68.2% | RXF 393 renal 93.3% | SF-268 CNS 64.9% | SF-295 CNS 73.6% | SF-539 CNS 56.6% | M14 melanoma 59.8%

Cc1n(Cc2ccc3ccccc3c2)c(Cl)c(Cl)[n+]1Cc1ccc2ccccc2c1
active: HOP-92 NSCLC -11.3% | COLO 205 colon -46.6% | K-562 leukemia 9.4% | MALME-3M melanoma -0.456% | UACC-257 melanoma -13.6%
inactive: NCI-H23 lung 25.6% | NCI-H226 lung 47.1% | NCI-H322M lung 76.2% | HOP-62 NSCLC 59.6% | NCI-H460 lung 33.5% | NCI-H522 lung 16.9% | A549/ATCC NSCLC 81.4% | 786-0 renal 50.2% | DU-145 prostate 48.3% | MDA-MB-231 breast 10.6% | RXF 393 renal 43.3% | SF-268 CNS 34.9% | SF-295 CNS 67.8% | SF-539 CNS 54.4% | M14 melanoma 10.9%

COC(=O)/C=C1/SC(=Nc2ccc([N+](=O)[O-])cc2)N(CCc2c[nH]c3ccccc23)C1=O
inactive: NCI-H23 lung 72.7% | NCI-H226 lung 98.7% | NCI-H322M lung 98.4% | HOP-62 NSCLC 96.7% | NCI-H460 lung 92.2% | HOP-92 NSCLC 73.2% | NCI-H522 lung 53.6% | A549/ATCC NSCLC 90.8% | 786-0 renal 68% | COLO 205 colon 84.6% | DU-145 prostate 66.8% | K-562 leukemia 25.8% | MALME-3M melanoma 86.5% | MDA-MB-231 breast 72.1% | RXF 393 renal 70.4% | SF-268 CNS 75.7% | SF-295 CNS 84.2% | SF-539 CNS 79.6% | UACC-257 melanoma 71.6% | M14 melanoma 52%

COc1cc(-c2nc3occn3c2-c2ccnc(NCCCNS(=O)(=O)c3ccc(O)cc3)n2)ccc1F
inactive: NCI-H23 lung 92.6% | NCI-H226 lung 96.8% | NCI-H322M lung 113% | HOP-62 NSCLC 95% | NCI-H460 lung 102% | HOP-92 NSCLC 86.7% | NCI-H522 lung 72.4% | A549/ATCC NSCLC 94.3% | 786-0 renal 122% | COLO 205 colon 45% | DU-145 prostate 110% | K-562 leukemia 80.6% | MDA-MB-231 breast 67.1% | RXF 393 renal 105% | SF-268 CNS 110% | SF-295 CNS 91.6% | SF-539 CNS 110% | UACC-257 melanoma 54.4% | M14 melanoma 26.2%
active: MALME-3M melanoma -7.42%

COc1cc(OC)cc(-c2ccc(-c3ccc(C(=N)N)cn3)s2)c1
active: NCI-H460 lung 4.75% | K-562 leukemia 0.742%
inactive: NCI-H23 lung 94.6% | NCI-H226 lung 70% | NCI-H322M lung 89.2% | HOP-62 NSCLC 86% | HOP-92 NSCLC 86.6% | NCI-H522 lung 78.7% | A549/ATCC NSCLC 63.2% | 786-0 renal 74.3% | COLO 205 colon 49.4% | DU-145 prostate 66.3% | MALME-3M melanoma 99.5% | MDA-MB-231 breast 81.1% | RXF 393 renal 98.6% | SF-268 CNS 93.9% | SF-295 CNS 88.7% | SF-539 CNS 83.3% | UACC-257 melanoma 97.8% | M14 melanoma 95.7%
